# Reference: PubChem BioAssay (NCATS)
# Several values for one entry are separate records, joined by “and”; a condition that tells them apart may be missing. Identical values can stand only once. A number with no mark means an inactive call. Records with an inconclusive call do not appear. Entries that show only a call come without a potency. Activity calls are given as the source filed them. The call rests on the fitted dose curve; in most records, active means well fitted curve in the direction sought with a large enough effect; inconclusive means small, poorly fitted or top-dose-only effect, or another doubt; inactive means no such curve, though single readings can be large; an effect the other way counts as inactive or inconclusive.
# Tests used:
# [1] = Quantitative High-Throughput drug screen in 47 multiple myeloma cell lines against the NCATS MIPE library collection: FR4_PLB cell viability assay (AID 1918924; further: nearly all actives have a fitted effect of over 35% in size; further: potency means the concentration at half of the fitted maximal effect)
# Outline: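 Steps: seed 500 cells per well; pin-transfer MIPE 4.0 library; incubate 48 h at 37C, 5% CO2, humidified; add CellTiter-Glo, 5 min room temperature; read luminescence.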
# [2] = Quantitative High-Throughput drug screen in 47 multiple myeloma cell lines against the NCATS MIPE library collection: Delta47_JCRB cell viability assay (AID 1918925; further: nearly all actives have a fitted effect of over 45% in size; further: potency means the concentration at half of the fitted maximal effect)
# Outline: (§1)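 CellTiter-Glo luminescence (ATP) after 48 h compound exposure, 37C/5% CO2; 500 cells/well; MIPE 4.0 approved/investigational drugs pinned in; DMSO = 100%, media only = 0% viability.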
# [3] = Quantitative High-Throughput drug screen in 47 multiple myeloma cell lines against the NCATS MIPE library collection: AMO1_DSMZ cell viability assay (AID 1918927; further: nearly all actives have a fitted effect of over 30% in size; further: potency means the concentration at half of the fitted maximal effect)
# Outline: as §1
# [4] = target: Glutathione peroxidase 1 (Homo sapiens) (UniProt P07203); assay: Primary qHTS Assay for Inhibitors of Recombinant Selenoprotein Glutathione Peroxidase 1 (GPX1) (AID 1845191); further: nearly all actives have a fitted effect of over 65% in size; further: potency means the concentration at half of the fitted maximal effect
# Outline: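 GR-coupled readout: NADPH consumption tracked by fluorescence, ex 340/em 450 nm, at t=0 and after 15 min at RT. Final mix 10 nM GPX1, 1 mM GSH, 0.5 mM CHP, 0.5 mM NADPH, 100 nM GR, 0.01% BSA, following 30 min enzyme–compound preincubation.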
# [5] = target: Phospholipid hydroperoxide glutathione peroxidase GPX4 (Homo sapiens) (UniProt P36969); assay: Primary qHTS Assay for Inhibitors of Recombinant Selenoprotein Glutathione Peroxidase 4 (GPX4) (AID 1845192); further: nearly all actives have a fitted effect of over 65% in size; further: potency means the concentration at half of the fitted maximal effect; on activity change, negative = inhibition: series mostly up to about 50 µM
# Outline: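 Steps: GPX4 plus compound, 30 min RT; add GR/GSH/NADPH master mix; start with cumene hydroperoxide; read 340/450 nm fluorescence at 0 and 15 min. Finals were 200 nM GPX4, 1 mM GSH, 0.5 mM CHP, 0.5 mM NADPH, 100 nM GR.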
# [6] = Quantitative High-Throughput drug screen in 47 multiple myeloma cell lines against the NCATS MIPE library collection: EJM_DSMZ cell viability assay (AID 1918926; further: nearly all actives have a fitted effect of over 30% in size; further: potency means the concentration at half of the fitted maximal effect)
# Outline: as §1
# [7] = Primary fluorescence-based thiol-reactive (MSTI) qHTS assay for identification of artifact compounds. (AID 1845221);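 further: series mostly up to about 54 µM; thiol-reactive compounds lower the probe fluorescence signal; nearly all actives have a fitted effect of over 65% in size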
# Outline: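 Thiol-reactive compounds detected by quenching of 4 uM MSTI fluorescence (525/598 nm) after 1 h room-temperature dark incubation in PBS pH 7.4, 2% DMSO. qHTS titration; percent inhibition Hill-fitted against Acetyl-MSTI/MSTI controls.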
# [8] = test system: Nanoluciferase (engineered Oplophorus gracilirostris luciferase); assay: Primary Nanoluciferase (NLuc) qHTS assay for identification of artifact compounds. (AID 1845222); further: series mostly up to about 54 µM
# Outline: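 Diluted conditioned medium from NLuc-expressing S16 cells treated with compounds for 15 min at room temperature, then Nano-Glo substrate added; luminescence read after 5 min. Percent inhibition versus no-enzyme and DMSO controls fitted to 4-parameter Hill equation.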
# [9] = Primary redox qHTS assay for identification of artifact compounds. (AID 1845223)
# Outline: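 Redox-cycling detection via DTT (250 uM final) oxidation coupled to Amplex Red (25 uM)/HRP (250 mU/mL) in HBSS. 15 min preincubation plus 30 min after DTT, room temperature. Ex/Em 525/598 nm; 4-parameter Hill fit against DMSO and 10 uM DA3003.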
# Sequence of Phospholipid hydroperoxide glutathione peroxidase GPX4 (Homo sapiens) (P36969 whole entry, looked up): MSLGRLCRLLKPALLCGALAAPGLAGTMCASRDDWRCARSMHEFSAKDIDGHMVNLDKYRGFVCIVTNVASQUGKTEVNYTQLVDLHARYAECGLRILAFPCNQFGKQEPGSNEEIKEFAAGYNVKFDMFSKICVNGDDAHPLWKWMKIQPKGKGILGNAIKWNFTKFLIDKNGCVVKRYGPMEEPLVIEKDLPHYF
# Sequence of Glutathione peroxidase 1 (Homo sapiens) (P07203 whole entry, looked up): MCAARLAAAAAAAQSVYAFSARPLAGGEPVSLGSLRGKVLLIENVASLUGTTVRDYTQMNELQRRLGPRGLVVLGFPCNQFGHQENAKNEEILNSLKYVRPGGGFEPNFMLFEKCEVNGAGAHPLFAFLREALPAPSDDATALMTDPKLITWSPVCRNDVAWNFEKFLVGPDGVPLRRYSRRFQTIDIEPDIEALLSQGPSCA
structure (smiles),measurement,setting,value
C=CCc1cc(OC)c(O)c(C(=O)NCCO)c1,Potency,[1],inactive
same,Potency,[2],inactive
same,Potency,[3],inactive
Cc1cc(=O)oc2cc(O)ccc12,Potency,[4],18 µM (active) and 4.09 µM (active)
same,Potency,[5],12.8 µM (active) and 1.61 µM (active)
same,Potency,[1],inactive
same,Potency,[3],inactive
CN(C)c1ccc(O)c2c1C[C@H]1C[C@H]3[C@H](N(C)C)C(=O)C(C(N)=O)=C(O)[C@@]3(O)C(=O)C1=C2O,Potency,[4],inactive
same,Potency,[1],20.9 µM (active)
same,Potency,[6],14.8 µM (active)
same,Potency,[3],inactive
N=C(N)c1ccc2cc(OC(=O)c3ccc(N=C(N)N)cc3)ccc2c1,Potency,[4],inactive
same,Potency,[5],inactive
same,Potency,[3],inactive
C[C@]12CCC(=O)C=C1CC[C@@H]1[C@H]2[C@@H](O)C[C@@]2(C)[C@H]1CC[C@]2(O)C(=O)CO,Potency,[1],inactive
same,Potency,[3],inactive
CCOC(=O)c1c(C)n(C)c2ccc(O)cc12,Potency,[4],inactive
same,Potency,[1],inactive
same,Potency,[6],inactive
same,Potency,[3],inactive
Cc1ccc(C(=O)c2cc(O)c(O)c([N+](=O)[O-])c2)cc1,Potency,[4],inactive
same,Potency,[5],inactive
same,Potency,[2],26.4 µM (active)
S=c1nc[nH]c2nc[nH]c12,Potency,[4],inactive
same,Potency,[5],inactive
same,Potency,[3],inactive
O=C(CS(=O)Cc1ccco1)NCC=CCOc1cc(CN2CCCCC2)ccn1 (stereo not drawn),Potency,[1],inactive
same,Potency,[6],inactive
same,Potency,[3],inactive
C[C@H](Cn1cnc2c(N)ncnc21)OCP(=O)(O)O,Potency,[1],inactive
same,Potency,[2],inactive
same,Potency,[6],inactive
O=C(O)c1cc(=O)c2c(OCC(O)COc3cccc4oc(C(=O)O)cc(=O)c34)cccc2o1,Potency,[4],inactive
same,Potency,[5],inactive
same,Potency,[3],inactive
Clc1ccc(C(Cn2ccnc2)OCc2ccsc2Cl)c(Cl)c1 (stereo not drawn),Potency,[4],inactive
same,Potency,[5],inactive
same,Potency,[6],14.8 µM (active)
same,Potency,[3],18.7 µM (active)
CNC[C@@H](O)[C@@H](O)[C@H](O)[C@H](O)CO,Potency,[3],inactive
NC(=O)Cc1cccc(C(=O)c2ccccc2)c1N,Potency,[4],inactive
same,Potency,[5],inactive
same,Potency,[2],inactive
same,Potency,[6],inactive
same,Potency,[3],inactive
Cc1cc(=O)c2c(O)c3c(O)cc(=O)c4c3c3c(cc(O)c1c23)C(C)(C)C=4O,Potency,[1],13.2 µM (active)
same,Potency,[2],0.372 µM (active)
same,Potency,[6],14.8 µM (active)
same,Potency,[3],5.26 µM (active)
CCN(CCO)CCCC(C)Nc1ccnc2cc(Cl)ccc12 (stereo not drawn),"activity change, negative = inhibition",[5],-25.1% [at 4.52 µM] and 2.25% [at 4.52 µM]
same,"activity change, negative = thiol reactive",[7],-3.32% [at 6.41 µM]
same,"activity, negative = inhibition",[8],-2.86% [at 6.45 µM]
same,redox activity (% of DA3003),[9],-6.64% [at 6.41 µM]
same,Potency,[1],inactive
same,Potency,[2],inactive
same,Potency,[6],inactive
CC(C)[C@H](N)C(=O)OCCOCn1cnc2c(=O)[nH]c(N)nc21,Potency,[4],inactive
same,Potency,[5],inactive
same,Potency,[2],inactive
same,Potency,[6],inactive
same,Potency,[3],26.4 µM (active)
Cc1ncc([N+](=O)[O-])n1CC(C)O (stereo not drawn),Potency,[4],inactive
same,Potency,[5],inactive
same,Potency,[1],inactive
same,Potency,[3],inactive
Clc1ccc(C(Cn2ccnc2)OCc2ccc(Sc3ccccc3)cc2)c(Cl)c1 (stereo not drawn),Potency,[4],inactive
same,Potency,[5],inactive
same,Potency,[3],20.9 µM (active)
